TRHR ag = qHTS for Small Molecule Agonists and Allosteric Enhancers of Human TRH Receptor: Primary Screen for Agonists | Thyrotropin-releasing hormone receptor (Homo sapiens), P34981 | TRHR cells, calcium flux fluo-8, FDSS agonist mode | activation, % at 2 µM | hit rate 0.18% among 360,000 | AID 493084, 2011; also: 0% is about no effect
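Agonist-mode FDSS calcium read (Ex 480/Em 530, 1 s cycles) in 1536-well TRHR cells with fluo-8 dye, after 10-cycle baseline and 23 nL compound addition; TRH at EC20 (10 nM final) added afterwards for the enhancer phase.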
D1 PAM = Potentiators of Human D1 Dopamine Receptor: qHTS | potentiation, % at 10 µM | HEK293 TREx D1 cells, calcium flux, dopamine EC20 potentiation | hit rate 0.036% among 360,000 | AID 504651, 2011; in the data active = potentiation above about 30%; also: 0% is about no effect
Target sequence (P21728 whole entry, looked up): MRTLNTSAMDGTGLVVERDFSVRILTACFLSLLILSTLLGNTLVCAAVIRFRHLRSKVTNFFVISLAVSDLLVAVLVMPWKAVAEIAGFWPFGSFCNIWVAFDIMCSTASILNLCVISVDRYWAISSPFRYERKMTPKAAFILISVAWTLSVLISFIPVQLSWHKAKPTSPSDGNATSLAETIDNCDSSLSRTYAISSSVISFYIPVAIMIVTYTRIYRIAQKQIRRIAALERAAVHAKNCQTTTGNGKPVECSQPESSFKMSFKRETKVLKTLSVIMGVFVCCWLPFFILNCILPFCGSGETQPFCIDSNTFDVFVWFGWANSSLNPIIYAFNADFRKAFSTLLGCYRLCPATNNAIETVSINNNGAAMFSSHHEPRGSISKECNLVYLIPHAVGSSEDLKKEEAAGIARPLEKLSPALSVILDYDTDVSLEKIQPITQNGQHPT
D1 agonist = Allosteric Agonists of the Human D1 Dopamine Receptor: qHTS; activation, % at 2 µM; hit rate 1% among 360,000; HEK293 T-REx D1 cells, calcium flux, agonist mode; D(1A) dopamine receptor (Homo sapiens), P21728; also: 0% is about no effect
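Inducible HEK293 T-REx D1 cells, force-coupled to calcium signalling, were plated at 4000 cells/well with tetracycline and held overnight at 30 C. After no-wash calcium dye loading, compound-evoked calcium rise over 180 s flagged agonists.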
TRHR enhancer = qHTS for Small Molecule Agonists and Allosteric Enhancers of Human TRH Receptor: Primary Screen for Enhancers; Thyrotropin-releasing hormone receptor (Homo sapiens), P34981; TRHR cells, fluo-8 calcium fluorescence, EC20 TRH enhancement; enhancement, % at 2 µM; hit rate 0.66% among 360,000; AID 493056, 2011; in the data active = enhancement above about 30%; also: 0% is about no effect
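TRHR-expressing cells loaded with fluo-8 calcium dye were read kinetically (ex 480/em 530) during compound addition, then stimulated with an EC20 of TRH (10 nM final). Enhancement of the Gq-mediated intracellular calcium response was scored.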
D1 antagonist = Antagonist of Human D 1 Dopamine Receptor: qHTS | HEK293 TREx D1 cells, calcium flux, dopamine EC80; hits give low values | activity change, negative = inhibition, % at 10 µM | hit rate 3.2% among 360,000; in the data active = activity change below about -30%; also: % is scaled to controls: 0 for no effect and ±100 for the full control effect
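Allosteric or orthosteric antagonism assessed as attenuation of the calcium response to EC80 dopamine, added 180 s after compound, in induced HEK293 Trex D1 cells loaded with no-wash calcium dye.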
An asterisk follows results filed as active; / = no result given; ! = a repeat was not active. An excerpt weighted towards active compounds, which were near 4.7% of everything screened. Rule as the data show it, unless noted: active = activation above about 30%; inactive = the rest.

SMILES	TRHR ag	D1 PAM	D1 agonist	TRHR enhancer	D1 antagonist
Nc1c(C(=O)Nc2ccc(OC(F)(F)F)cc2)sc2nc3c(cc12)N1CCC3CC1	-1	-5	0	-9	-10
COc1ccc(CNCCc2ccc3c(c2)OCO3)cc1Br	0	-4	78*	-2	-18
CCc1ccc(NC(=O)c2cccn(Cc3cccc([N+](=O)[O-])c3)c2=O)cc1	0	-3	-2	-1	/
FC(F)(F)c1ccc(CNCCc2ccc3c(c2)OCO3)cc1	1	-2	35*	10	4
Cc1ccc(Cl)cc1NC(=O)N(Cc1ccc2c(c1)OCO2)C1CCN(Cc2ccccc2)CC1	3	1	21	-3	-8
Cc1ccc(-c2nc(N3CCOCC3)s[n+]2-c2ccccc2)cc1	0	-2	0	31*	2
CC(C)Cc1nnc(NC(=O)CCC(=O)N2CCN(CCOC(c3ccccc3)c3ccccc3)CC2)s1	0	-4	6	0	-32*
Cc1ccc(-n2c(O)c(C=NC3CCCC3)c(=O)[nH]c2=O)c(C)c1	0	0	1	41*	6
O=[N+]([O-])c1cc(-n2cnnn2)c(O)c([N+](=O)[O-])c1	0	-5	1	-2	3
COc1cccc(CNCCc2ccc(F)cc2)c1	4	-6	10	0	-2
CN(N=O)c1cc(O)ccc1O	1	-4	3	4	-2
CCOc1ccc(CN(CCc2ccc3c(c2)OCO3)Cc2cc(OC)ccc2O)cc1	0	-3	1	-2	-26
CCCSc1nc2ccccc2c(=O)n1-c1ccccc1OC	0	0	1	-7	8
O=C(COc1ccc(Br)cc1)Nc1ccc(Cl)cc1C(=O)c1ccccc1	-1	1	3	0	3
Cc1ccc(S(=O)(=O)NCC2CCC(C(=O)N3CCC4(CC3)OCCO4)CC2)cc1 (configuration not stated)	1	-13	4	2	-55*
CC(C)Cc1nc2cccnc2n1C1CCNCC1	-2	0	1	1	3
Cc1ccc(NC(=O)CN2C(=O)CN=C(c3ccccc3)c3ccccc32)cc1	1	2	2	-2	5
O=C(N/N=C/c1c(O)n(CCc2ccccc2)c(=O)[nH]c1=O)c1ccncc1	1	2	-1	4	-37*
Cc1cccc(CN2CC=C(c3noc(CCC(=O)Nc4ccc(C)c(F)c4)n3)CC2)c1	0	-2	11	-2	-13
CCOc1ccc2nc(NC(=O)c3cccn(Cc4ccccc4)c3=O)sc2c1	0	2	33*	-1	/
NCCc1ccc(S(N)(=O)=O)cc1	0	-4	0	40*	5
Cc1ccc(-n2cc(CNC(C)Cc3cnccn3)c(-c3cccc(C)c3)n2)cc1 (configuration not stated)	0	-3	37*	7	35
Cc1ccccc1-n1c(/C=C/c2ccccc2F)nc2ccccc2c1=O	0	0	1	4	0
CC[C@@H](CO)NC(=O)[C@@H]1C=C2c3cccc4c3c(cn4C)C[C@H]2N(C)C1	15	-3	18	-4	-77*!
O=C(Nc1ccc2c(c1)OCO2)c1cccn(Cc2cccc(F)c2)c1=O	1	-1	0	1	/
SMILES	TRHR ag	D1 PAM	D1 agonist	TRHR enhancer	D1 antagonist
Cc1ccc(-n2nc(C)c3c2NC(=O)CSC3c2ccc(O)cc2)cc1Cl (configuration not stated)	0	0	-1	0	1
COC(=O)C1=C(c2ccccc2OCc2ccccc2)C[C@@H]2CC[C@H]1N2C(=O)NCCOc1ccccc1	2	-6	9	-6	-31*
CCCc1nc(SC)ncc1C(=O)Nc1ccc(Cl)cc1C(=O)c1ccccc1	0	-1	1	-5	10
CCc1ccc(-n2nc(C)c3c2NC(=O)CSC3c2ccc(C(=O)OC)cc2)cc1 (configuration not stated)	0	1	9	7	-43*
Cc1ccc(Cn2cccc(C(=O)Nc3ccc4c(c3)OCO4)c2=O)cc1	0	1	4	4	/
O=C1NC(=S)N(c2ccccc2)C(=O)/C1=C/c1ccco1	1	-4	2	-6	-28
CCOc1cc(CNC(C)C(O)c2ccccc2)cc(Cl)c1OCC (configuration not stated)	1	-5	39*	3	-6
CC(N)Cc1cn(Cc2ccccc2)c2ccccc12 (configuration not stated)	2	-6	47*	4	4
CCN(CC)c1ccc(/C=C2\C(=O)NC(=S)N(C)C2=O)o1	29	-5	65*	-6	0
O=C(/C=C/c1ccccc1)c1c(O)n(CCc2ccccc2)c(=O)[nH]c1=O	-1	-5	1	-3	10
CCOc1ccc(CN(CCc2ccc3c(c2)OCO3)Cc2ccc(CC)cc2)cc1	0	-1	3	1	4
O=C1NC(=O)C(=Cc2ccc(Oc3ccc([N+](=O)[O-])cc3)cc2)C(=O)N1	-2	10	3	3	-36*
CCCCn1c(O)c(C(CC)=NCc2ccc3c(c2)OCO3)c(=O)[nH]c1=O	0	-1	1	0	-34*
CCCCc1nc2ccccc2c(=O)n1-c1cccc(OC)c1	-1	-2	6	4	5
Cc1c(O)ccc(C(=O)CN2CC(C)OC(C)C2)c1O (configuration not stated)	0	-4	2	-8	-40*
O=c1c2ccccc2nc(/C=C/c2ccccc2O)n1-c1ccc(Br)cc1	3	-2	5	-5	-7
CCC1(CC)C(=O)N(C)C(=O)NC1=NC	0	6	0	1	-35*
Cc1c(CC(=O)N2C[C@H]3C[C@@H](C2)c2cccc(=O)n2C3)c(=O)oc2c(C)c(O)ccc12	0	1	1	-2	4
COc1ccc(-c2nc(CN3C(=O)CN=C(c4ccccc4)c4ccccc43)c(C)o2)cc1OC	-1	-4	4	-1	-31*
CCCCc1ccc2[nH]cc(CCN)c2c1	9	2	90*	16	5
Cc1ccc(/C=C2\C(=O)NC(=S)N(c3ccc(F)cc3)C2=O)o1	2	5	9	13	-15
COc1ccc(NC(=O)CCc2nc(C3=CCN(Cc4cccc(Cl)c4)CC3)no2)cc1OC	0	-2	8	-2	-9
O=C1NC(=O)N(c2ccccc2)C(=O)/C1=C/c1ccc(Sc2ccccc2)o1	2	1	0	-2	8
COC(=O)C1=C(c2cccc3c2S(=O)(=O)c2ccccc2-3)C[C@@H]2CC[C@H]1N2C(=O)N1CCOCC1	-1	2	1	3	7

Screening results: PubChem BioAssay, National Center for Advancing Translational Sciences (NCATS)
